# Measured values published in PubChem BioAssay.
# Values joined by “and” are separate entries in the source; they are usually repeats but may differ in a detail not shown here. Equal entries are not always repeated. Active and inactive are the calls of the source.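 The calls were made as follows: active = compounds whose cell count with miR-34 switched on is under 0.7 times the count with it off; inactive = the rest.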
# Experiment: sensitizers of A549 cells to miR-34 induction, primary screen, imaging, A549 dox-inducible miR-34, nuclei and caspase counts (AID 1347080); also: test concentration not given here
# Details: A549 miR-34 inducible, Hoechst nuclei count, 48 h
# [1] = stronger effect = lower value, cell number ratio, induced over uninduced
# [2] = measured here: relative caspase fold change +Dox/-Dox
# [3] = measured here: total cells with miR-34 induction, stronger effect = lower value
# [4] = measured here: total cells without miR-34 induction
Compound,fold change [1],fold change [2],cell count [3],cell count [4]
CC(C)=CCC/C(C)=C/CC/C(C)=C/C(O)P(=O)(O)O (configuration not stated),0.968 (inactive),0.767,5800,5990
CCCCCCCCCCCCCCCC(=O)NC(CO)CO,0.966 (inactive),0.974,5260,5440
CCCCCCCCCCCCCCCC(=O)OC[C@H](COP(=O)([O-])OCC[N+](C)(C)C)OC(=O)CCCCCCCC(=O)O,0.924 (inactive),0.678,5760,6240
CCCCC[C@@H](O)/C=C/[C@H]1[C@H](O)CC(=O)[C@@H]1CCCCCCC(=O)O,0.974 (inactive),1.39,5460,5600
CCCCCCCC/C=C\CCCCCCCC(=O)OCC,1 (inactive),0.399,5610,5590
O=C(O)CCC/C=C\C[C@H]1[C@@H](/C=C/[C@@H](O)CCc2ccccc2)[C@H](O)C[C@H]1O,0.969 (inactive),0.334,5150,5310
C#CCOc1ccccc1CCCCCC(=O)NS(C)(=O)=O,0.952 (inactive),0.875,5890,6190
O=C(CN=C(c1ccccc1)c1ccccc1)OCc1ccccc1,0.875 (inactive),1.1,5290,6050
O=C1C[C@@H]2[C@@H](CC[C@@H](O)CCc3ccccc3)[C@H](O)C[C@@H]2O1,1.01 (inactive),0.657,6130,6050
CCCCCCCCCCCCCCCC(=O)OC[C@H](COP(=O)([O-])OCC[N+](C)(C)C)OC(=O)CCCCCCCC(=O)/C=C/C(=O)O,0.943 (inactive),0.858,5750,6100
CCCCCCCCCCCCCCCCOC[C@H](COP(=O)([O-])OCC[N+](C)(C)C)OC(=O)CCC,0.868 (inactive),0.912,5110,5890
CCCCC[C@H](O)/C=C/[C@H]1C2COC(C2)[C@@H]1C/C=C\CCCC(=O)O (some centres not stated),0.904 (inactive),0.954,5380,5950
CCCCC[C@@H](O)/C=C/[C@@H]1[C@@H](C/C=C\CCCC(=O)O)[C@@H](O)C[C@H]1O,0.977 (inactive),1.24,5960,6100
CCCCC[C@H](O)/C=C/[C@@H]1[C@H]2CC(CCCCC(=O)O)O[C@H]2C[C@H]1O (some centres not stated),0.937 (inactive),1.39,6700,7150
NCc1cccc2ccncc12,0.913 (inactive),0.524,5270,5780
COc1cc([C@@H]2OC[C@@H](c3cc(OC)c(OC)c(OC)c3)O2)cc(OC)c1OC,0.96 (inactive),0.869,5040,5250
CC(C)CCCCCCC/C=C/C(=O)O,0.859 (inactive),0.582,5080,5910
CC(Sc1nc2ccccc2[nH]1)C(=O)N/N=C/c1cc(Br)ccc1O (configuration not stated),1.01 (inactive),1.43,6060,6010
CCCc1cc(C(=O)c2ccc(-c3ccccc3)cc2)ccc1OCCCN1CCCc2c(OC(C)(C)C(=O)O)cccc21,0.856 (inactive),1.42,5600,6540
O=C(O)CCCCCC[C@H]1C(=O)NC(=O)N1CCC(O)C1CCCCC1 (some centres not stated),1.09 (inactive),1.38,6150,5640

Compound,fold change [1],fold change [2],cell count [3],cell count [4]
CCCCCCCCCCCCCCCCOC[C@H](COP(=O)([O-])OCC[N+](C)(C)C)OC,0.789 (inactive),1.27,5780,7330
CCCCCCCCCCCCCCCCCC(=O)OCC,0.95 (inactive),2.18,5760,6060
CCCCCNC1=C(c2cn(C)c3ccccc23)C(=O)N(C)C1=O,0.981 (inactive),1.69,6020,6140
CCCCC[C@H](O)/C=C/[C@H]1[C@H](O)CC(=O)[C@H]1CCCCCCC(=O)O,1.03 (inactive),0.989,5570,5390
CCCCC[C@H](O)/C=C/[C@H]1[C@H](O)CC(=O)[C@@H]1C/C=C\CCCC(=O)OCC(O)CO (some centres not stated),0.945 (inactive),0.932,5540,5860
CCCCCCC(Sc1nc(Cl)cc(NCc2ccc(-c3ccccc3)cc2)n1)C(=O)O (configuration not stated),0.993 (inactive),1.34,6140,6180
CCCCCC(=O)/C=C/[C@@H]1[C@H](C/C=C\CCCC(=O)O)[C@H](O)C[C@H]1O,0.99 (inactive),3.22,5630,5690
CC(C)OC(=O)CCC/C=C\C[C@@H]1[C@@H](/C=C/[C@@H](O)CCc2ccccc2)[C@H](O)C[C@@H]1O,0.961 (inactive),1.39,5640,5870
CC/C=C/C[C@H](O)/C=C/[C@H]1[C@H](O)CC(=O)[C@@H]1C/C=C\CCCC(=O)O,0.915 (inactive),1.46,5700,6230
CC(C)[C@H](O)C(=O)O,0.982 (inactive),1.05,5470,5570
CCCCCCC[C@H](O)/C=C/[C@H]1[C@H](O)CC(=O)[C@@H]1C/C=C\CCCC(=O)O,0.933 (inactive),1.19,5790,6200
CCCCC[C@H](O)/C=C/[C@@H]1[C@@H](C/C=C/CCCC(=O)O)[C@H](O)C[C@H]1O,0.95 (inactive),1.55,5260,5540
C=C1C[C@H](O)[C@H](C/C=C\CCCC(=O)O)[C@H]1/C=C/[C@@H](O)CCCCC,0.988 (inactive),1.72,5940,6010
CCCCC[C@H](O)/C=C/[C@@H]1[C@@H](C/C=C\CCCCOC)[C@@H](O)C[C@H]1O,0.815 (inactive),1.35,5300,6500
CCCC[C@H](CCC(=O)O)NC(=O)CCCCCCc1ccccc1,0.993 (inactive),1.71,6520,6570
O=C(O)CCC/C=C\C[C@@H]1[C@@H](/C=C/[C@H](O)CCc2ccccc2)[C@H](O)C[C@@H]1O,0.915 (inactive),1.56,5340,5830
CC[C@@H]1/C=C(\C)C[C@H](C)C[C@H](OC)[C@H]2O[C@@](O)(C(=O)C(=O)N3CCCC[C@H]3C(=O)O[C@H](/C(C)=C/[C@@H]3CC[C@@H](O)[C@H](OC)C3)[C@H](C)[C@@H](O)CC1=O)[C@H](C)C[C@@H]2OC,0.914 (inactive),1.28,3590,3930
C=CC[C@@H]1/C=C(\C)C[C@@H](C)C[C@H](OC)[C@H]2O[C@@](O)(C(=O)C(=O)N3CCCC[C@H]3C(=O)O[C@H](/C(C)=C/[C@@H]3CC[C@@H](O)[C@H](OC)C3)[C@H](C)[C@@H](O)CC1=O)[C@H](C)C[C@@H]2OC,0.908 (inactive),0.315,5040,5550
CCCCC/C=C\C/C=C\C/C=C\C/C=C\CCCC(=O)C(F)(F)F,0.997 (inactive),0.841,5370,5390
C[C@H](N)C(=O)CCCCCC(=O)O,1.03 (inactive),0.642,6090,5890

Compound,fold change [1],fold change [2],cell count [3],cell count [4]
CC/C=C\C/C=C\C/C=C\C/C=C\C/C=C\CCCC(=O)O[C@H](COCCCCCCCCCCCCCCCC)COP(=O)([O-])OCC[N+](C)(C)C,0.886 (inactive),1.31,5330,6010
O=C(O)CCC/C=C\C[C@@H]1[C@@H](/C=C/C(=O)CCc2ccccc2)[C@H](O)C[C@@H]1O,0.902 (inactive),1.59,5390,5980
CCCCC(C)(C)[C@H](O)/C=C/[C@H]1[C@H](O)CC(=O)[C@@H]1CC(=O)CCCCC(=O)O,0.919 (inactive),1.32,5680,6180
CCCCCCCC/C=C\CCCCCCCC(=O)OCC(O)COP(=O)(O)O (configuration not stated),1.12 (inactive),0.696,5760,5140
CCCCC[C@H](O)CC[C@@H]1[C@H]2Cc3cccc(OCC(=O)O)c3C[C@H]2C[C@H]1O,0.95 (inactive),1.46,6200,6530
O=C(O)c1ccc2c(c1)CCCC2,0.93 (inactive),0.342,5260,5660
CCCCC/C=C\C/C=C\C/C=C\C/C=C\CCCCNC(=O)c1ccc(O)cc1,0.937 (inactive),0.908,5740,6120
COc1cc(C[C@H]2COC(=O)[C@@H]2Cc2ccc(O)c(OC)c2)ccc1O,0.981 (inactive),0.938,5500,5600
O=C(O)CCC/C=C\C[C@@H]1[C@@H](/C=C/C(F)(F)COc2ccccc2)[C@H](O)C[C@@H]1O,1.03 (inactive),1.05,5600,5440
OC[C@H]1O[C@H](O[C@H]2[C@H](O)[C@@H](O)[C@H](O)O[C@@H]2CO)[C@H](O)[C@@H](O)[C@@H]1O,0.99 (inactive),0.551,8780,8870
C=C(C)[C@@H]1CCC(C)=C[C@H]1c1c(O)cc(C)cc1O,0.94 (inactive),1.01,5290,5630
CCCCC[C@H](O)/C=C/[C@H]1CC[C@@H](O)[C@@H]1CCCCCCC(=O)O,0.884 (inactive),1.26,6100,6900
CCCC/C=C\CCCCCCCC(=O)OC,1.02 (inactive),0.704,5700,5570
CCCCCCCCCCCCCCCCOC[C@H](COP(=O)([O-])OCC[N+]1(C)CCCC1)OC(C)=O,0.82 (inactive),1.31,5250,6400
CCCCC[C@H](O)/C=C/[C@H]1[C@H](O)CC(=O)[C@@H]1C/C=C\CCCC(=O)OC,0.938 (inactive),1.71,5670,6040
CCCCC/C=C\C/C=C\C/C=C\C/C=C\CCCC(=O)O[C@H](COCCCCCCCCCCCCCCCC)COP(=O)([O-])OCC[N+](C)(C)C,0.94 (inactive) and 0.936 (inactive),1.77 and 0.976,5550 and 5760,5910 and 6160
CC(C)=CCC/C(C)=C/CC/C(C)=C/CSc1ccccc1C(N)=O,0.994 (inactive),0.741,5740,5780
Cc1nnsc1C(=O)Nc1ccc(-n2nc(C(F)(F)F)cc2C(F)(F)F)cc1,1.08 (inactive),1.08,5850,5430
